Several values for one entry are separate records, joined by “and”; a condition that tells them apart may be missing. Equal values may be shown once. Activity calls are given as the source filed them.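 How the source made its calls, unless noted: active means inhibition at or above 50% relative to wild type and mutant plate controls; inactive means inhibition below 50%.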
Legend:
[1] = inhibitors of TNFa-induced NFkB p65 translocation, primary screen, imaging, HUVEC, MLSMR starter and 10KST1 sets (AID 438;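 active means inhibition above 20% together with a positive visual image hit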;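 further: compound added about 3h40 before a 20 min TNFalpha stimulation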;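 on inhibition: signal is the nuclear over cytoplasmic p65 intensity ratio per well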); conditions: HUVEC TNFa-induced p65 nuclear translocation; cell count: measured here: nuclei count (cytotoxicity indicator), at 2.08 µM; inhibition: at 2 µM, stronger effect = higher value, 0% TNFa-plus-vehicle, 100% no-TNFa wells
[2] = inhibitors of mutant huntingtin aggregation, primary screen, imaging, exon1htt(103Q)mCFP cells, high-content imaging (AID 483;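 active means visual image review flags a hit and inhibition of aggregation exceeds 20%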;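 further: compound exposure lasted 3 days before fixation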;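 on nuclei count: percent of the per-plate median nuclei count of sample wells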); conditions: exon1htt(103Q)mCFP cell line, aggregate imaging, at 2 µM; inhibition of aggregation: stronger effect = higher value; nuclei count: measured here: cell count, toxicity
[3] = inhibitors of E-selectin induction by TNFa, primary screen, imaging, HUVEC, immunofluorescence, MLSMR starter and 10KST1 sets (AID 487;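 active means visually confirmed hit in the image check and inhibition above 20%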;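 on inhibition: signal is fraction of cell area covered by stained E-selectin grains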;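 on nuclei count: 100% = median nuclei count of all wells on the same plate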); conditions: HUVEC TNFalpha-induced E-selectin immunofluorescence imaging, at 2 µM; inhibition: stronger effect = higher value; nuclei count: measured here: cell number, toxicity
[4] = DUSP6 inhibitors restoring Erk phosphorylation by chemical complementation, primary imaging in DUSP6-transfected HeLa (AID 609;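 active means compounds giving at least 50% inhibition in the cell-based MKP-3 phosphatase rescue imaging test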;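 on inhibition: phospho-Erk level distribution per well compared with pooled transfected vehicle control wells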); conditions: HeLa MKP-3 transfected, phospho-Erk imaging KS statistic, at 10 µM, cells stimulated with TPA for 15 min
[5] = biological target: Dual specificity protein phosphatase 6 (Homo sapiens) (UniProt Q16828); assay: as above; conditions: HeLa MKP-3 transfected, phospho-Erk imaging KS statistic; at 10 µM; stronger effect = higher value; cells stimulated with TPA for 15 min
Chain of Dual specificity protein phosphatase 6 (Homo sapiens) (Q16828 whole entry, looked up): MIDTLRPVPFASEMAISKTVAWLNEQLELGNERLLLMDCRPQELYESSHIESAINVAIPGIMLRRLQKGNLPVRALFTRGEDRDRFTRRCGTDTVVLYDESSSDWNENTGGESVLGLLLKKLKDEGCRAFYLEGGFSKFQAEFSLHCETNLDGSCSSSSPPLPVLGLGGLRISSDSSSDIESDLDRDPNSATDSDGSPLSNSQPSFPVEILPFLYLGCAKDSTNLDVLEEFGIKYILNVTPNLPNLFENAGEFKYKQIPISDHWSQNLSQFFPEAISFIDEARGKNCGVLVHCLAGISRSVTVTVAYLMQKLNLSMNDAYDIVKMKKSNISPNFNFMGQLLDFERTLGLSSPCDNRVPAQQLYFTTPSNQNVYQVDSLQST

[6] = biological target: Voltage-gated potassium channel subunit beta-2 (Rattus norvegicus) (UniProt P62483); assay: KvBeta enzyme negative modulators, primary screen, biochemical, NADPH fluorescence (AID 622;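 active means fluorescence slope higher than the sample average by over 3 SD, cut at about -0.22 in these data, passing the limit was not always enough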;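 further: slope of raw intensity against log time taken from 70 to 1610 s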); conditions: recombinant KvBeta, 4-cyanobenzaldehyde reduction, at 10 µM, stronger effect = higher value
Chain of Voltage-gated potassium channel subunit beta-2 (Rattus norvegicus) (P62483 whole entry, looked up): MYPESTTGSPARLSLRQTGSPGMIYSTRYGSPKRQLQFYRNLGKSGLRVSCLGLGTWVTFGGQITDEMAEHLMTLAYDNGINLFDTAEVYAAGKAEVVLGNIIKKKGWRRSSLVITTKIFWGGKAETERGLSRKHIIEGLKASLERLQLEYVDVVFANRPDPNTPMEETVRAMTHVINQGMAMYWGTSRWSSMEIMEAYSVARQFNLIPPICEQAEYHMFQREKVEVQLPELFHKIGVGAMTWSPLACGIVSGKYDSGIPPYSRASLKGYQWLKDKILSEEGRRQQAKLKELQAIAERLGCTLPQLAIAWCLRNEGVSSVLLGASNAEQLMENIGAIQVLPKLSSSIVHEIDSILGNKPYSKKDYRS

[7] = biological target: Voltage-gated potassium channel subunit beta-2 (Rattus norvegicus) (UniProt P62483); assay: KvBeta positive modulators, primary screen, biochemical, NADPH fluorescence (AID 623;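 active means NADPH fluorescence slope more negative than the mean of all samples by about 3 SD, 99.7% confidence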;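 further: fluorescence intensity change per second fitted from 20 to 320 s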); conditions: Recombinant KvBeta, NADPH fluorescence decrease slope, 10 min; at 10 µM; stronger effect = lower value
[8] = biological target: Alpha-2C adrenergic receptor (Homo sapiens) (UniProt P18825); assay: modulators of alpha2C/GIRK thallium flux, primary screen, cell-based, HEK293 alpha2C/GIRK1/2 (AID 624;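 active means fluorescence slope after compound addition differing from the mean of all screened samples at 99.7% confidence, in either direction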;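 further: slope of fluorescence ratio to pre-addition baseline per second over 15 to 24 s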); conditions: thallium flux BTC fluorescence, at 10 µM, actives lie on both sides
Chain of Alpha-2C adrenergic receptor (Homo sapiens) (P18825 whole entry, looked up): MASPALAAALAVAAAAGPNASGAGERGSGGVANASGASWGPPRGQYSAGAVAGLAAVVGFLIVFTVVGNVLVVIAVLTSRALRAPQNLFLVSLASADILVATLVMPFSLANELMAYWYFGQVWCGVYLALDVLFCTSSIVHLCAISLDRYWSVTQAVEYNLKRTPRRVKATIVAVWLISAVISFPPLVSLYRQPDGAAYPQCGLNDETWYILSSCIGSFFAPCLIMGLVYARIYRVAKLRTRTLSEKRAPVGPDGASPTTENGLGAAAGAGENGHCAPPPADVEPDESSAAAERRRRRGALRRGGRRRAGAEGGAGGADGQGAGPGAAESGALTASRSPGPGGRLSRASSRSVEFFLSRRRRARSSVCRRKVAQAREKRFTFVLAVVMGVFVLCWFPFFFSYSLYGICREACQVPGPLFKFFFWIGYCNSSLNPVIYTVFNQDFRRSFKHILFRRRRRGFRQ

[9] = inhibitors of larval lipid processing in zebrafish, primary screen, whole organism, PED6 fluorescence, gall bladder and intestine (AID 686;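 active means a full or partial loss of lipid-probe fluorescence in the fish gall bladder, intestine or both, judged by eye; inactive means no fluorescence loss, or compound toxic to the fish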;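 further: larvae 5 to 7 days old with five fish per well; signal comes from phospholipase A2 cleavage of quenched PED6 carried via bile; overnight exposure to compound and PED6 before scoring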); conditions: Zebrafish larvae PED6 lipid processing, fluorescence scoring; screened at 20 µM (by protocol)
[10] = inhibitors of Chlamydomonas gravitaxis, primary screen, whole organism, Chlamydomonas reinhardtii, WT vs cilia-less mutant, absorbance, 96-well (AID 463189); conditions: OD600 absorbance, 2 days, at 10 µM, stronger effect = higher value;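 further: 0% = wild type cc124 cells in DMSO and 100% = ciliumless bld1 mutant cells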
[11] = inhibitors of Sendai virus-induced IRF3 signaling, primary screen, TLR/RLR signaling modifier project, cell-based, Sendai virus stimulus, luciferase, 10K MLSCN set (AID 602276;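 active means inhibition at or above 50% at 10 µM; inactive means inhibition below 50%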;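 further: firefly luciferase from ISG56 promoter only with Renilla not read in this screen; 0% = Sendai virus plus DMSO and 100% = medium plus DMSO without virus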); conditions: HEK293 RL24 IRF3 luciferase reporter, at 10 µM, stronger effect = higher value
[12] = inhibitors of poly I:C-induced TLR3 signaling, primary screen, cell-based, poly I:C stimulus, luciferase, 10K MLSCN set (AID 602277;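 active means inhibition of the reporter signal at or above 50%; inactive means inhibition below 50%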); conditions: HEK293-TLR3 RL24 IRF3 luciferase reporter, at 10 µM, stronger effect = higher value
[13] = measured here: cell density z-score
[14] = measured here: nuclear c-Myc green intensity z-score
[15] = measured here: nuclear pErk red intensity z-score, stronger effect = higher value

Row | SMILES | cell count [1] | inhibition [1] | inhibition of aggregation [2] | nuclei count [2] [%] | inhibition [3] | nuclei count [3] [%] | z-score [4, 13] | z-score [4, 14] | z-score [4, 15] | inhibition [5] | fluorescence slope [6] | NADPH fluorescence slope [7] | slope [8] | outcome [9] | inhibition [10] | inhibition [11] | inhibition [12]
1 | Cc1cc(C)nc(NC2=NCC(=O)N2c2ccc(Cl)cc2)n1 | 641 | -3.3% (inactive) | -9.6% (inactive) | 111 | -78.7% (inactive) | 107 | 0.855 | 0.968 | -1.07 | 13.9% (inactive) | -0.492 (inactive) | -1.6e-05 (inactive) | 0.00625 (inactive) | inactive | -3.81% (inactive) | 15.2% (inactive) | 17.2% (inactive)
2 | CC(=O)O[C@]1(C(C)=O)CC[C@H]2[C@@H]3C[C@H](C)C4=CC(=O)CC[C@]4(C)[C@H]3CC[C@@]21C | 605 | 2.3% (inactive) | 0.3% (inactive) | 94.8 | -47.8% (inactive) | 119 | 1.33 | -0.458 | 0.835 | 12.4% (inactive) | -0.521 (inactive) | -6e-06 (inactive) | 0.00379 (inactive) | inactive | -2.6% (inactive) | 8.39% (inactive) | 46.7% (inactive)
3 | CCn1cc(C(=O)O)c(=O)c2cc(F)c(N3CCNCC3)cc21 | 576 | -6.9% (inactive) | 13% (inactive) | 87.7 | -31% (inactive) | 108 | 0.515 | -1.04 | 1.05 | -6.41% (inactive) | -0.472 (inactive) | 1.5e-05 (inactive) | 0.00555 (inactive) | inactive | -5.87% (inactive) | -0.442% (inactive) | 10.8% (inactive)
4 | O=C(O)c1cccnc1Nc1cccc(C(F)(F)F)c1 | 579 | -0.7% (inactive) | 7.2% (inactive) | 55.6 | -109% (inactive) | 125 | -1.55 | -0.913 | 0.921 | 3.59% (inactive) | -0.507 (inactive) | -5.7e-05 (inactive) | 0.00519 (inactive) | inactive | 0.869% (inactive) and -7.21% (inactive) | 17.3% (inactive) | 24.1% (inactive)
5 | O=C(NCCO)c1cccc2c1C(=O)c1ccccc1-2 | 511 | -13.6% (inactive) | 9.3% (inactive) | 91.4 | -95.8% (inactive) | 137 | -0.677 | 1.11 | 1.88 | 7.73% (inactive) | -0.517 (inactive) | -5.1e-05 (inactive) | 0.00471 (inactive) | inactive | 31.9% (inactive) | 4.9% (inactive) | -1.91% (inactive)
6 | CN(C)c1nc(OCCOC(=O)Nc2ccc(Cl)cc2Cl)nc(N(C)C)n1 | 397 | -14.7% (inactive) | -0.2% (inactive) | 56.4 | -100% (inactive) | 122 | 0.138 | 0.513 | -0.605 | -5.26% (inactive) | -0.48 (inactive) | -8.2e-05 (inactive) | 0.00682 (inactive) | inactive | -0.1% (inactive) | 11.3% (inactive) | 0.088% (inactive)
7 | O=C1CC(c2ccccc2)NC(=O)N1 (configuration not stated) | 692 | -11.2% (inactive) | 15.5% (inactive) | 100 | 23% (inactive) | 127 | -1.04 | -0.999 | 0.572 | 9.39% (inactive) | -0.454 (inactive) | -0.000279 (inactive) | 0.0044 (inactive) | inactive | -8.12% (inactive) | 11% (inactive) | 23.5% (inactive)
8 | CNC[C@H](O)c1cccc(O)c1 | 561 | 0.6% (inactive) | 1.2% (inactive) | 89.3 | -73.1% (inactive) | 117 | 0.304 | 0.128 | -0.803 | 14.6% (inactive) | -0.468 (inactive) | -5e-05 (inactive) | 0.00773 (inactive) | inactive | -10.5% (inactive) and 0.836% (inactive) | 11.5% (inactive) | 41.6% (inactive)
9 | CC(=O)[C@H]1CC[C@H]2[C@@H]3CCC4=CC(=O)CC[C@]4(C)[C@H]3[C@H](O)C[C@]12C | 603 | -11.5% (inactive) | 8.3% (inactive) | 112 | -156% (inactive) | 135 | 1.17 | 0.758 | -0.978 | 7.39% (inactive) | -0.485 (inactive) | 4.5e-06 (inactive) | 0.00386 (inactive) | inactive | -5.96% (inactive) | -13.1% (inactive) | -16.3% (inactive)
10 | CC1(C)Cc2c(c(N3CCOCC3)nc3sc(C#N)c(N)c23)CS1 | 626 | -0.4% (inactive) | -6.4% (inactive) | 114 | -68.9% (inactive) | 120 | -0.238 | -0.405 | 0.382 | 5.42% (inactive) | -0.0293 (active) | -1.7e-06 (inactive) | 0.00535 (inactive) | inactive | 21.2% (inactive) | -2.57% (inactive) | 16.1% (inactive)
11 | COc1cccc(-c2nnc3sc(C4CCCCC4)nn23)c1 | 569 | -0.9% (inactive) | 42.2% (active) | 66.9 | -37.4% (inactive) | 130 | 0.451 | 0.807 | -1.36 | -13.3% (inactive) | -0.418 (inactive) | -0.000116 (inactive) | 0.00489 (inactive) | inactive | 112% (active) | 28.7% (inactive) | 10.1% (inactive)
